# High-throughput results: PubChem, Center for Chemical Genomics, University of Michigan
# Only a selection was taken, and hits are over-represented in it overall.
# Dicer processing: inhibitors of human Dicer processing of pre-microRNA | Q9UPY3 | cat-ELCCA pre-miR-21 Dicer processing, chemiluminescence; hits give high values | z-score at 25 µM | 47,000 compounds, 6% hits | AID 1347074; in the data active = z-score above about 3, passing the limit was not always enough;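 also: plate controls were vehicle for no effect and no enzyme for full effect; higher signal means more uncleaved substrate so more Dicer inhibition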
# Numbers without * were called inactive.
SMILES,Dicer processing
CC(C)OC(=O)n1c(=S)oc2ccccc21,0.74
COc1cccc2c1OC(c1ccc(O)cc1)N1N=C(c3ccccc3O)CC21 (stereo not drawn),4
COCC(C)NC(=O)CCSc1nc(-c2ccco2)cc(C(F)(F)F)n1 (stereo not drawn),-1.3
CN(C)c1ccc(C2=Nc3cccc4cccc(c34)N2)cc1,0.75
CN(C)/C=N/C(=S)Nc1cccc(F)c1,-1.1
CCOC(=O)CSc1nn(-c2ccccc2)c(=S)s1,1.5
C=CCNC(=S)NNC(=O)c1sc2nc(C)cc(C)c2c1N,4.2*
Nc1ccccc1C(=O)NNc1ccccc1Cl,1.2
COC(=O)c1cc(OC)c(OC)cc1NC(=O)c1cnc(N(C)C)nc1C(F)(F)F,-0.21
Cc1ccccc1OCC(O)Cn1c[n+](C)c2ccccc21 (stereo not drawn),-0.64
O=C(c1ccncc1)N(c1cc2sc(=O)oc2c2ccccc12)S(=O)(=O)c1cccs1,-5.5
COC(=S)NC(=O)/C=C/c1ccccc1,3.5*
C=CCn1c(SCc2nnc(SCc3ccc(F)cc3)n2C)nnc1-c1ccccc1,0.18
O=C(O)c1ccc2nc(-c3ccccc3)c(-c3ccccc3)nc2c1,0.57
CN(C)c1ccsc1C(=O)NNS(=O)(=O)c1ccc(Cl)cc1,0.46
CCc1ccnc(NC(=O)NS(=O)(=O)c2ccc(C)cc2)c1,5.1*
O=C1CSC(=Nc2cc(Cl)c(Cl)cc2Cl)N1CCc1ccccc1,3.3*
O=C1c2cc3ccccc3nc2-c2cccc3cccc1c23,0.53
O=C(CC(Sc1ccc(Cl)cc1)c1ccc(Cl)cc1)c1ccccc1 (stereo not drawn),-3.5
Cc1cc(C)c2c(c1)-c1cc(C)nn1C(c1ccc3c(c1)OCO3)N2 (stereo not drawn),1.2
O=C(Nc1sc2c(c1C(=O)Nc1ccc(Br)cc1)CCCCC2)c1ccco1,2
COC(=O)C1=C(C)NC2=C(C(=O)CC(c3ccccc3Cl)C2)C1c1ccc(C)s1 (stereo not drawn),0
O=C1c2ccccc2C(=O)C1c1ccncc1,0.7
Cc1cccc(N2C(=O)C3C4C=CC(C4)C3C2=O)n1 (stereo not drawn),-0.23
Cc1csc2c(=O)n(CCSc3ccc(Cl)cc3)c(=O)[nH]c12,3.1*
SMILES,Dicer processing
CC12CCC(C1)C(C)(C)C2NCC(=O)N(c1ccccc1)C1CCCCC1 (stereo not drawn),-0.24
Cc1onc(-c2ccccc2)c1CNS(=O)(=O)c1ccc(N2CCOCC2)nc1,0.94
CC1(C)CCC(=O)N(c2ccc(OC(F)(F)F)cc2)C1=O,2
N#Cc1c(SC2CCCCC2)sc(C(=O)O)c1-c1ccc(Cl)cc1,-0.46
COc1cc2c(cc1OC)C(C)N(C(=O)Nc1cccc(C(F)(F)F)c1)CC2 (stereo not drawn),-0.28
CC(=O)/C(N=Nc1cc(F)c(Br)cc1F)=C(\C)O,1.5
Cc1c(S(=O)(=O)Nc2ccccc2Cl)sc2ccc(Cl)cc12,4.6*
CN1C(=O)C(O)(CC(=O)c2ccc3c(c2)CCCC3)c2ccccc21 (stereo not drawn),3.3*
O=C(Nc1cc(Cl)ccc1O)c1cccs1,1.3
CCN(CC)CCCNc1ncnc2ccccc12,-0.08
COc1ccc(C2=NN(C(=O)CCC(=O)O)C(c3ccc(OC)cc3)C2)cc1 (stereo not drawn),0.65
COC(=O)c1ccc(S(N)(=O)=O)n1C,-1.2
O=c1c(N2CCOCC2)nnc2sc3ccccc3n12,4.3*
CCSCCOC(=O)C1=C(C)NC2=C(C(=O)CCC2)C1c1ccccc1OC(C)C (stereo not drawn),1.1
CN(C)/C=C/C(=O)c1ccc(C#Cc2ccccc2)cc1,1.4
CCOC(=O)c1c(NC(=O)C2C3C=CC(C3)C2C(=O)O)sc2c1CCC(CC)C2 (stereo not drawn),-0.46
Cn1nc(-c2ccccc2)cc1NC(=O)C1CCCCC1,0.51
CC(=O)COc1nc2c(c(-c3ccco3)c1C#N)CCc1ccccc1-2,243
O=C1CC(c2ccc3c(c2)OCO3)c2c(-c3ccccc3)nn(-c3ccccc3)c2N1 (stereo not drawn),0.02
NC(=O)c1c(/N=C/c2ccccc2Cl)sc2c1CCCC2,-1.5
COc1nc(-c2ccc(Cl)cc2)ccc1-c1noc(C)n1,0.96
COc1ccc(-c2[nH]c(SC)nc(=S)c2C#N)cc1,-2
C=CCOC(=O)n1c(SC)nc2ccccc21,3.1*
Cc1cccc(C(=O)c2ccccc2C(=O)O)c1,-1.2
Cc1c(Cc2ccccc2Cl)c(=O)[nH]c2nc3ccccc3n12,1.2
SMILES,Dicer processing
CN(C)c1ccc(C=C(c2ccc(N)cc2)c2ccc(N)cc2)cc1,6.4*
Nc1nc(-c2ccncc2)nc2sc3c(c12)CCCCC3,4.1*
O=C1CC(NCC2CCCO2)C(=O)N1c1ccc(F)cc1 (stereo not drawn),-2.5
CC1=C(C(=O)OCCc2ccccc2)C(c2ccc3c(c2)OCO3)C2=C(CC(C)(C)CC2=O)N1 (stereo not drawn),1.5
Cc1cccc(-c2c3c(=O)n(C)c(=O)n(C)c3c3c(-c4ccccc4)cc(C)nn23)c1,-0.39
Cc1nn(-c2ccccc2)c2c1C1(C)CC(C)(O2)c2c(C)nn(-c3ccccc3)c2O1,-8.8
CC(C)(C)c1ccc2c(c1)CN(Cc1ccccc1)CO2,2.6
CSc1nc(-c2ccccc2)nc2[nH]c(-c3ccccc3)cc(=O)c12,0.47
Cc1ccc2oc3c(c(=O)c2c1)C(c1cccc(O)c1)N(c1ccccn1)C3=O (stereo not drawn),1.7
CCOC(=O)c1cccc(-n2sc(=O)n(C3Cc4ccccc4C3)c2=O)c1,0.38
CC1=C(C(=O)O)C(c2ccccc2)NC(=O)N1C (stereo not drawn),0.28
Cc1cc(=O)oc2cc(O)ccc12,0.16
CCn1c(SCC(=O)c2c(C)[nH]c3ccccc23)nnc1-c1ccco1,2.6
CCCN=C(C1=C(O)C(=O)N(c2ccccc2)C1=O)c1ccccc1,-1.6
COc1ccc(O)c(C2=NN3C(C2)c2ccccc2OC3c2ccc(OC)c(O)c2)c1 (stereo not drawn),1
O=S(=O)(CS(=O)(=O)Nc1nc2ccc(Cl)cc2s1)Nc1nc2ccc(Cl)cc2s1,0.06
COC(=O)CSc1nnnn1-c1ccc(C(=O)O)cc1,1.2
CCCC(=O)n1c(=O)oc2cc(Br)ccc21,4*
COc1cc(NC(=O)C(=O)NCCN(C)C)c(OC)cc1Cl,2
Oc1c(C(Nc2ccccn2)c2ccccc2Cl)ccc2cccnc12 (stereo not drawn),3.9*
CC1=CC(C)(C)Nc2ccc(OC(=O)c3cccc(Br)c3)cc21,3.1*
COC(=O)c1c(C)nc2n(CCN3CCCCC3)c3ccccc3n12,1.1
COc1ccc(NS(=O)(=O)c2ccc(C)c(Cl)c2)cn1,0.45
Cc1ccc(C(=O)CC2(O)C(=O)N(Cc3ccc(Cl)cc3)c3ccccc32)cc1 (stereo not drawn),2.7
CC1CN(Cc2c(O)ccc3c(=O)c(-c4ccccc4)c(C(F)(F)F)oc23)CC(C)O1 (stereo not drawn),-0.82
COCCOC(=O)C1=C(C)Nc2nc3ccccc3n2C1c1ccc(C)cc1 (stereo not drawn),-0.86
CCOC(=O)c1nc(Nc2ccc(OC(C)C)cc2)c2ccccc2n1,-0.46
COc1ccc(OC)c(C2SCCN2S(=O)(=O)c2ccc(F)cc2)c1 (stereo not drawn),-0.82
O=C(C1=C(O)C(=O)N(CCN2CCOCC2)C1c1ccncc1)c1cccs1 (stereo not drawn),-2.3
CC(C)S(=O)(=O)C/C(N)=N/OC(=O)c1cc(Cl)cc(Cl)c1,5.4*
